Measured values as given in PubChem BioAssay (EPA / NIEHS).
Values joined by “and” are separate entries in the source; they are usually repeats but may differ in a detail not shown here. Identical values can stand only once. Records with an inconclusive call do not appear. Active and inactive are the calls of the source. Rule for the calls, unless noted: active = hit-call score of the fitted dose curve at least 0.9, where 1 is the maximum; inactive = score below 0.9.

Legend:
[1] = target: Nuclear respiratory factor 1 (Homo sapiens) (UniProt Q16656); assay: ATG_NRF1_CIS: Attagene CIS-FACTORIAL HepG2 Assay for human Nuclear Respiratory Factor 1 (NRF1) Orphan Gene (AID 2282987); conditions: HepG2 NRF1 cis-element reporter, Attagene multiplex; actives raise or lower the signal
Nuclear respiratory factor 1 (Homo sapiens), sequence (Q16656 whole entry, looked up): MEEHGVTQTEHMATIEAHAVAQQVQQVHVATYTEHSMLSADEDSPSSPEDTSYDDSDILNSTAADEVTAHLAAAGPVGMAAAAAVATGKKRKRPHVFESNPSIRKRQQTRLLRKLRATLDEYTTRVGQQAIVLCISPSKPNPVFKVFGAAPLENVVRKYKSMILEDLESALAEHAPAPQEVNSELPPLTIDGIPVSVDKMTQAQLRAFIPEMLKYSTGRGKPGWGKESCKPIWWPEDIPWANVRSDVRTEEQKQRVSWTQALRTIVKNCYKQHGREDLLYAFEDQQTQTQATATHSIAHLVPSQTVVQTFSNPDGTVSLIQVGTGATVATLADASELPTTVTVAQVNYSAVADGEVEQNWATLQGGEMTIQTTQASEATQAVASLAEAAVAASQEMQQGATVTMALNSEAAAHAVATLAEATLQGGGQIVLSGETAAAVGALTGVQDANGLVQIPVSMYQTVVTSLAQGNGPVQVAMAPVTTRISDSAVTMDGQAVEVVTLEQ
How it was run: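 Multiplexed cis-reporter assay, HepG2 cells, 24 h treatment. Total RNA → oligo(dT) RT → PCR with reporter-specific primers → 6-FAM primer extension → HpaI cut → CE. Bidirectional fit vs DMSO.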

[2] = ATG_NFI_CIS: Attagene CIS-FACTORIAL HepG2 Assay for human Nuclear Factor I (NFI) (AID 2282989); conditions: HepG2 cis-regulatory reporter, NFI response element transcription; actives raise or lower the signal
How it was run: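 HepG2, transient MRTU, 24 h exposure; RNA→cDNA→PCR→FAM label→HpaI→CE fluorescence. Bidirectional fit, DMSO = baseline.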

[3] = target: Myc proto-oncogene protein (Homo sapiens) (UniProt P01106); assay: ATG_Myc_CIS: Attagene CIS-FACTORIAL HepG2 Assay for human Myelocytomatosis (Myc) Proto-Oncogene Transcription Factor (AID 2282990); conditions: HepG2, Attagene cis-reporter transcription factor activity; actives raise or lower the signal
Myc proto-oncogene protein (Homo sapiens), sequence (P01106 whole entry, looked up): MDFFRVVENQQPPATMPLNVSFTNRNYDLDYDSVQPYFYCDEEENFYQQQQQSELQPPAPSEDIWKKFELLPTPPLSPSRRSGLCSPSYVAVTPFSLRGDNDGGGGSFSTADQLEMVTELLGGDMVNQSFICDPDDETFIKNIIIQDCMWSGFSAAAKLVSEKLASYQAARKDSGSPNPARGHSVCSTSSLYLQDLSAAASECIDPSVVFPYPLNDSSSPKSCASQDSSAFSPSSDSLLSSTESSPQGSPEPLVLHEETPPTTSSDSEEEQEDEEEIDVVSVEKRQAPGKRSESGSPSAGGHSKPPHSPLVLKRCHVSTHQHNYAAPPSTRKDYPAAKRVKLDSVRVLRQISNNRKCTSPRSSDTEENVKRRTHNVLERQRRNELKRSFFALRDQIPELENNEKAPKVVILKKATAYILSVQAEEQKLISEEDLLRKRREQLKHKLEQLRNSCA
How it was run: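 Cells of the HepG2 human liver line bear multiple cis-driven reporter transcription units. Reporter mRNA after 24 h exposure is reverse-transcribed, amplified, labelled and resolved by capillary electrophoresis, with gain- or loss-of-signal fitting relative to DMSO.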

[4] = ATG_NF_kB_CIS: Attagene CIS-FACTORIAL HepG2 Assay for human Nuclear Factor Kappa B (NF-kB) (AID 2282991); conditions: HepG2 Attagene cis-factorial NF-kB reporter mRNA; actives raise or lower the signal
How it was run: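 Transient MRTU transfection of human HepG2 liver cells → 24 h chemical exposure → total RNA, oligo(dT) RT → PCR, 6-FAM primer extension, HpaI digest 2 h 37 C → CE fragment analysis. Bidirectional fitting, DMSO negative control.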

[5] = ATG_Oct_MLP_CIS: Attagene CIS-FACTORIAL HepG2 Assay for human Octamer-Binding Transcription Factor (Oct) (AID 2282993); conditions: HepG2 Attagene cis-factorial Oct reporter, mRNA; actives raise or lower the signal
How it was run: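 Multiplexed cis-reporter assay in human liver HepG2 cells, 24 h incubation. Reporter RNA amplified and labelled, then resolved by capillary electrophoresis; DMSO serves as negative control and baseline.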

[6] = target: Cellular tumor antigen p53 (Homo sapiens) (UniProt P04637); assay: ATG_p53_CIS: Attagene CIS-FACTORIAL HepG2 Assay for human p53 Transcription Factor (AID 2282994); conditions: HepG2 p53 cis-element reporter, Attagene mRNA; actives raise or lower the signal
Cellular tumor antigen p53 (Homo sapiens), sequence (P04637 whole entry, looked up): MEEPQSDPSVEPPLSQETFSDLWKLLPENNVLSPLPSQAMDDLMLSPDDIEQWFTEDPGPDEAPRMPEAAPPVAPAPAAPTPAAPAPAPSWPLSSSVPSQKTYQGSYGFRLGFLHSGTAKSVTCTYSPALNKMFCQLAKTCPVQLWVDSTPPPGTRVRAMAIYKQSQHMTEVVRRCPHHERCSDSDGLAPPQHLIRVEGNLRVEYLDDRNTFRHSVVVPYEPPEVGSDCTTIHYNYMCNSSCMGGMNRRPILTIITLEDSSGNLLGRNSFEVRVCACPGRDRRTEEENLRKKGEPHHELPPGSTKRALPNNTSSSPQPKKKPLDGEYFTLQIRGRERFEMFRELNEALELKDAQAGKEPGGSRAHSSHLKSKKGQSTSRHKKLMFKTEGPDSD
How it was run: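 HepG2, transient MRTU transfection (cis promoter elements, endogenous TFs); 24 h dosing; RNA isolation, RT-PCR, 6-FAM primer extension, HpaI digest, CE fluorescence; bidirectional fit vs DMSO.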

[7] = target: human Peroxisome Proliferator-activated Receptor delta (PPARd), PPARD (gene 5467) (UniProt Q03181); assay: ATG_PPARd_TRANS: Attagene TRANS-FACTORIAL HepG2 Assay for human Peroxisome Proliferator-activated Receptor delta (PPARd) (AID 2283002; active = hit-call score of the fitted dose curve at least 0.9, where 1 is the maximum)
human Peroxisome Proliferator-activated Receptor delta (PPARd), PPARD (gene 5467), sequence (Q03181 whole entry, looked up): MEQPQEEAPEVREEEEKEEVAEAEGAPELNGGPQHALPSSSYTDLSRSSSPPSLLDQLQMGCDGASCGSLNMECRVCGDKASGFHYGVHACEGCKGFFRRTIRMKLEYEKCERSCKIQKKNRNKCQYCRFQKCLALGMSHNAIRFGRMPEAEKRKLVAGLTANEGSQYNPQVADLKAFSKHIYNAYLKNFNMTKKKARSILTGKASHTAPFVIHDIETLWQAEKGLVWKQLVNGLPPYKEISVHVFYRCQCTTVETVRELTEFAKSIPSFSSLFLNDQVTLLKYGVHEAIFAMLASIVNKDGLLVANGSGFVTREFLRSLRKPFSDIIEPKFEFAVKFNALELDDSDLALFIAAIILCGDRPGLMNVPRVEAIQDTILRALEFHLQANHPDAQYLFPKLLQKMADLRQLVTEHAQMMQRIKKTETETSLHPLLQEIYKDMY
How it was run: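 Cell-based TRANS reporter: HepG2, transient MRTU transfection, 24 h exposure. Readout = reporter mRNA (RT-PCR/CE, 6-FAM). Gain-of-signal fit vs DMSO control.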

[8] = target: Peroxisome proliferator-activated receptor gamma (Homo sapiens) (UniProt P37231); assay: ATG_PPARg_TRANS: Attagene TRANS-FACTORIAL HepG2 Assay for human Peroxisome Proliferator-activated Receptor-gamma (PPARg) (AID 2283007; active = hit-call score of the fitted dose curve at least 0.9, where 1 is the maximum)
Peroxisome proliferator-activated receptor gamma (Homo sapiens), sequence (P37231 whole entry, looked up, the tested form may be a part): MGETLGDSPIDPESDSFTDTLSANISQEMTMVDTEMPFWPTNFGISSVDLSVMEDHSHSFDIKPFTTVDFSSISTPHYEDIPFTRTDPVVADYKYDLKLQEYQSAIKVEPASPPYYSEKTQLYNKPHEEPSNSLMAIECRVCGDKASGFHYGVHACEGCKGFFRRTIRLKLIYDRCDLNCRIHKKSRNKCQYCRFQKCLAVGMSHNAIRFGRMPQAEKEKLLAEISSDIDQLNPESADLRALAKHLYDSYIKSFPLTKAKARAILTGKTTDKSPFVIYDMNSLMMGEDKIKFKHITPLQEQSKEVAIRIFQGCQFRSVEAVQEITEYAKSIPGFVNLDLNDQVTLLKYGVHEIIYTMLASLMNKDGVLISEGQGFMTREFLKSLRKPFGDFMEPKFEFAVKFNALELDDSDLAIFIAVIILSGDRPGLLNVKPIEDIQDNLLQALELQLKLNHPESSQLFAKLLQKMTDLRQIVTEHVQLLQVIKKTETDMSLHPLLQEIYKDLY
How it was run: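 Transient transfection of HepG2 with GAL4-UAS-driven reporter units; chemical dosing 24 h; total RNA → oligo(dT) RT → PCR with reporter primers → 6-FAM primer extension → HpaI digest 2 h 37 C → capillary electrophoresis. Positive direction vs DMSO.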

[9] = target: Nuclear receptor subfamily 1 group I member 2 (Homo sapiens) (UniProt O75469); assay: ATG_PXR_TRANS: Attagene TRANS-FACTORIAL HepG2 Assay for human Pregnane X Receptor (PXR) (AID 2283008; active = hit-call score of the fitted dose curve at least 0.9, where 1 is the maximum)
Nuclear receptor subfamily 1 group I member 2 (Homo sapiens), sequence (O75469 whole entry, looked up, the tested form may be a part): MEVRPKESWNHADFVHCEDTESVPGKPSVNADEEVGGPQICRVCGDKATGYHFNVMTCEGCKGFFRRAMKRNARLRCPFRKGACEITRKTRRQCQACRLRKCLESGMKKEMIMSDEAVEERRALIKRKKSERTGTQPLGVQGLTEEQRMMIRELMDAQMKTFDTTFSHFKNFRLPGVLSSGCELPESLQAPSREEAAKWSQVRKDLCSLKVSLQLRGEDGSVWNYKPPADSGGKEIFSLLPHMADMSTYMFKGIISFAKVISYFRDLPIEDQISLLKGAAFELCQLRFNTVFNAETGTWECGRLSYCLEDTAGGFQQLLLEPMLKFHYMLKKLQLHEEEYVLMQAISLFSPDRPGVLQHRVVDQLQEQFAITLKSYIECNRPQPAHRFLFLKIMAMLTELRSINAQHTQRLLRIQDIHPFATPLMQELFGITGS
How it was run: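 Read-out is fluorescence of labelled reporter cDNA fragments separated by capillary electrophoresis after RT-PCR and HpaI digestion. Source: HepG2 cells carrying PXR-GAL4/UAS reporter constructs, treated 24 h; activity fitted upward relative to DMSO.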

[10] = BSK_3C_TissueFactor: BioMAP Diversity Plus: 3C Assay for Tissue Factor Biomarker Activity (AID 2282997); conditions: BioMAP 3C HUVEC, tissue factor biomarker readout; actives raise or lower the signal
How it was run: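 Primary human umbilical vein endothelial cells in the 3C system were exposed to test chemical for 24 h, then Tissue Factor measured by ELISA. Activity was fitted bidirectionally against DMSO as negative control and baseline.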

[11] = BSK_3C_uPAR: BioMAP Diversity Plus: 3C Assay for Urokinase-type plasminogen activator receptor (uPAR) Biomarker Activity (AID 2282998); conditions: BioMAP 3C HUVEC, uPAR biomarker ELISA; actives raise or lower the signal
How it was run: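 Dose primary human umbilical vein endothelial cells, incubate 24 h, measure cell-surface uPAR by ELISA, then fit the signal in both directions against the DMSO negative control.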

[12] = BSK_3C_VCAM1: BioMAP Diversity Plus: 3C Assay for Vascular cell adhesion molecule 1 (VCAM1) Biomarker Activity (AID 2282999); conditions: BioMAP 3C HUVEC, VCAM1 ELISA, cytokine-stimulated; actives raise or lower the signal
How it was run: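 Endothelial cells from human umbilical vein are treated with test chemical. At 24 h, VCAM-1 is measured by ELISA, and responses in either direction are fitted relative to DMSO.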

[13] = read-out: Intercellular Adhesion Molecule 1 (ICAM1), ICAM1 (gene 3383); assay: BSK_3C_ICAM1: BioMAP Diversity Plus: 3C Assay for Intercellular Adhesion Molecule 1 (ICAM1) Biomarker Activity (AID 2283003); conditions: primary human endothelial cells (HUVEC); actives raise or lower the signal
How it was run: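 Primary human umbilical vein endothelial cells in the BioMAP 3C system were exposed to chemicals for 24 h, then ICAM-1 was quantified by ELISA. Activity was fitted bidirectionally against the DMSO negative control baseline.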

[14] = target: Retinoic acid receptor alpha (Homo sapiens) (UniProt P10276); assay: ATG_RARa_TRANS: Attagene TRANS-FACTORIAL HepG2 Assay for human Retinoic Acid Receptor alpha (RARa) (AID 2283005; active = hit-call score of the fitted dose curve at least 0.9, where 1 is the maximum)
Retinoic acid receptor alpha (Homo sapiens), sequence (P10276 whole entry, looked up, the tested form may be a part): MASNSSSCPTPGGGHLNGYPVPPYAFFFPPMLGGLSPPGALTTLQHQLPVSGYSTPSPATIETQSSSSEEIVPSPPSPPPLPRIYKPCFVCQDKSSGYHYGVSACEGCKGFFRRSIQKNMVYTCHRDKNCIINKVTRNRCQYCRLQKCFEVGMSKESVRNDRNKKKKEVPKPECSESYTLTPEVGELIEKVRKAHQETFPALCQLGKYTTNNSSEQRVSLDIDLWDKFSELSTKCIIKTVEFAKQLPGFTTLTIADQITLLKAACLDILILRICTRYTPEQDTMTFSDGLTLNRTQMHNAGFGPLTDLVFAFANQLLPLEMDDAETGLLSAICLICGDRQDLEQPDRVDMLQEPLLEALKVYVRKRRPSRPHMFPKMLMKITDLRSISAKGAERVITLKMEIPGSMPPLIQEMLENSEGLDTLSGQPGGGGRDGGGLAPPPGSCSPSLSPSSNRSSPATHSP
How it was run: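 Reporter transcripts, measured by RT-PCR with fluorescent labeling and capillary electrophoresis after 24 h dosing, reflect activity of an exogenous human RARa–GAL4 fusion in transiently transfected HepG2. Fitted for increase relative to DMSO.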

[15] = BSK_3C_Proliferation: Cell Proliferation Assessment in the BioMAP Diversity Plus: 3C Assay (AID 2283006); conditions: primary human endothelial cells (HUVEC)
How it was run: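 Human umbilical vein endothelial cells were grown sub-confluent and exposed to chemical for 48 h, then fixed with 10% TCA and stained with 0.1% sulforhodamine B; absorbance at 560 nm gave relative cell number, fitted bidirectionally against DMSO baseline.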

[16] = ATG_NRF2_ARE_CIS: Attagene CIS-FACTORIAL HepG2 Assay for human Nuclear Factor Erythroid 2 Related Factor 2 (NFR2) response to Antioxidant Response Elements (ARE) (AID 2282992); conditions: HepG2 Attagene ARE/NRF2 reporter, transcription factor activity; actives raise or lower the signal
How it was run: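 Transient MRTU transfection of HepG2; 24 h compound exposure; TriZol RNA, RT with oligo(dT), PCR, 6-FAM primer extension, HpaI cut, CE. Bidirectional fit vs DMSO.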

[17] = BSK_4H_Eotaxin3: BioMAP Diversity Plus: 4H Assay for Eotaxin 3 Biomarker Activity (AID 2283000); conditions: primary human endothelial cells (HUVEC); actives raise or lower the signal;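 note: CCL26 protein level quantified by ELISA in parallel with SRB cytotoxicity check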
How it was run: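 HUVEC, 24 h post-dose, ELISA for Eotaxin-3/CCL26. Gain or loss of signal fitted bidirectionally vs DMSO baseline.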

[18] = target: human Peroxisome Proliferator-activated Receptor alpha (PPARa), PPARA (gene 5465) (UniProt Q07869); assay: ATG_PPARa_TRANS: Attagene TRANS-FACTORIAL HepG2 Assay for human Peroxisome Proliferator-activated Receptor alpha (PPARa) (AID 2283001; active = hit-call score of the fitted dose curve at least 0.9, where 1 is the maximum)
human Peroxisome Proliferator-activated Receptor alpha (PPARa), PPARA (gene 5465), sequence (Q07869 whole entry, looked up, the tested form may be a part): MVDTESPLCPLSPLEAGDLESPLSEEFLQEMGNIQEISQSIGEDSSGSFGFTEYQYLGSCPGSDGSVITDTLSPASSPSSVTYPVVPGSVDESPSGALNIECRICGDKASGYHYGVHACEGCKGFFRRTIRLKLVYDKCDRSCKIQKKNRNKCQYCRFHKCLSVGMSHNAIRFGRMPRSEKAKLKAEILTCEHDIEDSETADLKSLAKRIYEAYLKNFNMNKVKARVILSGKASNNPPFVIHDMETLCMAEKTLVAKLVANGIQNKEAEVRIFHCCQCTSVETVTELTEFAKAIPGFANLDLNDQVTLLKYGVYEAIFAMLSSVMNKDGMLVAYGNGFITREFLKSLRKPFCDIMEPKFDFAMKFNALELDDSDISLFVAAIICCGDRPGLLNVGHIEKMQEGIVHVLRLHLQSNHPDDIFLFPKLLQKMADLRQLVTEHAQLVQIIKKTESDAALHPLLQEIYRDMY
How it was run: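 Reporter transcripts from GAL4-UAS units in transfected HepG2 were quantified 24 h after dosing. Detection used reverse transcription, PCR, fluorescent primer extension and capillary electrophoresis, with DMSO as baseline.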

Measured: AC50

CNC(=O)Oc1ccc(N(C)C)c(C)c1
inactive: [1] | [2] | [3] | [4] | [5] | [6] | [7] | [8] | [9]

O=C(O)C(F)(F)OC(F)(F)C(F)(F)OC(F)(F)F
active: [8] 122 µM and 84.6 µM
not listed: [6] | [16] | [17] | [18]
inactive: all other assays above

c1nc[nH]n1
not listed: [4] | [6] | [7] | [14]
inactive: all other assays above

CCOP(=S)(OCC)SCSCC
active: [9] 9.51 µM
not listed: [6] | [7] | [14] | [16] | [17] | [18]
inactive: all other assays above

CC(C)(C)OOC(C)(C)C
not listed: [6] | [8] | [9] | [14] | [16] | [18]
inactive: all other assays above

CC1(C)CN=C(NN=C(/C=C/c2ccc(C(F)(F)F)cc2)/C=C/c2ccc(C(F)(F)F)cc2)NC1
active: [1] 18 µM | [2] 15.4 µM | [5] 20.8 µM
inactive: [3] | [4] | [7] | [14] | [9]
